The text below walks through data of ChEMBL document CHEMBL3988442, “University of Dundee, Small-Polar-MMV Screening Library” (2021).

The structures appear in SMILES notation. Among all 48,000 compounds or so, about 13,000 (27%) showed an effect of 50% or more. The list shows a part of the results.

The experiment concerns Wolbachia pipientis. Description: Anti-Wolbachia Cell-Based Screen. The conditions noted are these: 5 µM. Format: functional. The arrangement: scale not given: in the data most compounds retested in dose-response had high values.
Turning to `Cc1ncsc1C(=O)NCc1cc2n(n1)CCN(C(=O)N(C)C)C2`, the “Percent Effect” value was -4.389%.
For the compound `CC(C(=O)N1CCN(c2ccccc2Cl)CC1)n1cncn1` (configuration not stated), the “Percent Effect” value is 9.073%.
As for `CC(C)C1=NOC(c2nc(-c3cccc(Cl)c3)no2)C1` (configuration not stated), the “Percent Effect” value is -9.721%.
Then `CCCn1cc(NC(=O)c2cccc(CN3CC[C@H](O)C3)c2)nn1`, with 12.98%; and `CN1CCC2(C=C(C(=O)N(C)C)c3ccccc32)CC1`, with 111.1%.
As for `O=C(c1ccc(F)c(F)c1)N1CCCCC1c1nc[nH]n1` (configuration not stated), the “Percent Effect” value is 17.06%.
Consider `CC(C)CC(NC(=O)CN(C)C(=O)c1ccco1)c1cccs1` (configuration not stated), for which the “Percent Effect” value is given as 25.03%.
In the case of `COC1CCN(S(=O)(=O)N2CCC3(CCCNC3=O)C2)CC1` (configuration not stated), the “Percent Effect” value was 4.322%.
Regarding `Cc1cc(F)ccc1N1CCCC(NS(=O)(=O)CCCF)C1=O` (configuration not stated), the “Percent Effect” value was -6.348%.
As to `Cc1cc(C(=O)N2CCC3(CC(=O)NC3=O)C2)c(-c2ccccc2)o1` (configuration not stated), the “Percent Effect” value is on record as 0.657%.
Turning to `COc1ccc(NC(=O)N2CCCC2c2ccco2)cc1OC` (configuration not stated), the “Percent Effect” value was 20.26%.
In the case of `CCOc1cc(Cl)ccc1CNC(=O)N1CCCC(CO)C1` (configuration not stated), the “Percent Effect” value was -9.935%.
As for `Cc1nc(CCNC(=O)C2CC(=O)N(C(C)C)C2)sc1C` (configuration not stated), the “Percent Effect” value turned out to be -29.36%.
In the case of `Cn1c(C(=O)N2CCC(CC(N)=O)CC2)c(Cl)c2ccccc21`, the “Percent Effect” value worked out at -9.644%.
In the case of `Cn1c(CN2CCOCC2)cc(=O)c(O)c1CN1CCOCC1`, the “Percent Effect” value worked out at 102.7%.
Turning to `COc1ccccc1CCC(=O)N1C[C@H](c2ccccc2)[C@@H](N)C1`, the “Percent Effect” value is on record as -7.051%.
In the case of `CCNC(=O)NC(=O)CNc1cc(C(=O)OC)cc(C(F)(F)F)c1`, the “Percent Effect” value was determined as -3.63%.
Regarding `Cc1ncc(CN2CC[C@@](C)(O)[C@H](Oc3cccc(F)c3)C2)cn1`, the “Percent Effect” value amounted to 104.1%.
With `CC(C)Cc1cc(C(=O)N2CCCC(n3cncn3)C2)[nH]n1` (configuration not stated), the “Percent Effect” value was 6%.
Regarding `CC(C)C1CN(S(=O)(=O)c2ccc(C#N)cc2)CCS1` (configuration not stated), the “Percent Effect” value came to -10.5%.
For `O=C(O)C(F)(F)F.O=C(O)C(F)(F)F.c1cnc(N2CCCC3(CCN(c4ncccn4)C3)C2)nc1` (configuration not stated), the “Percent Effect” value is 103.8%.
The result for `COCCN1CCC(CN(CC2CCCO2)C(=O)C2CCOCC2)CC1` (configuration not stated) reads 95.06%; that for `CC(=O)N1CCN2C[C@H](CO)[C@@H](c3ccccc3)[C@H]2C1`, 95.75%.
Take `CN(C)C(=O)COC[C@]12COC[C@H]1CN(Cc1ccco1)C2.O=C(O)C(F)(F)F`: the “Percent Effect” value is 94.75%.
For the compound `COc1c(C2CCCN2Cc2csc(C(C)C)n2)c(C)nn1C` (configuration not stated), the “Percent Effect” value came out at 4.743%.
Consider `O=C(CC1=CCCCC1)NCc1ccnc(OC2CCOCC2)c1`, for which the “Percent Effect” value was 4.75%.
Turning to `O=C(NCC1CC[C@@]2(CNCCOC2)O1)c1cnccn1` (some centres not stated), the “Percent Effect” value was -4.727%.
The result for `Cn1nc2c(c1NC(=O)c1cccs1)CCC2` reads 116%; that for `CCOC1CCCN(C(=O)c2ccccc2NCc2cccnc2)C1` (configuration not stated), 55.92%.
Then `COc1ccc(CN2C[C@@H]3COC[C@]3(CN(C)C)C2)cc1.O=C(O)C(F)(F)F.O=C(O)C(F)(F)F`, with 3.897%.
Take `CC(=O)Nc1ccc(OCc2noc(C(=O)N3CCCCCC3)n2)cc1`: the “Percent Effect” value turned out to be 101%.
As to `Cn1cc(CNC2CC3(CCN(S(C)(=O)=O)CC3)c3ccccc32)cn1.O=C(O)C(F)(F)F` (configuration not stated), the “Percent Effect” value was determined as 94.6%.
In the case of `O=C(NCCN1CCCC1)c1ccc2c(-c3nccs3)noc2c1`, the “Percent Effect” value was 3.961%.
As for `CN(C)CC1CCCCN1C(=O)c1ccc(N2CCOCC2)cc1` (configuration not stated), the “Percent Effect” value turned out to be 108.2%.
Then `CN(Cc1cc(C2CC2)[nH]n1)C(=O)C(c1cccnc1)N1CCCC1` (configuration not stated), with 5.078%.
In the case of `CNC(=O)NC(=O)CN1CCC(c2cccc(F)c2)C1` (configuration not stated), the “Percent Effect” value is -6.233%.
As to `NC(=O)c1cccc(C(=O)N2CCCC(n3ccnc3)C2)c1` (configuration not stated), the “Percent Effect” value is listed as 111.9%.
Then `CC(=O)N(C)CC(=O)NC1(c2ccc(Cl)c(Cl)c2)CC1`, with -1.911%; and `COCCNC(=O)CN1CCN(c2nc(C)cs2)C(C)C1` (configuration not stated), with 5.094%; and `COCC1Cn2nnc(-c3cnn(C)c3)c2CN1Cc1ccco1.O=C(O)C(F)(F)F` (configuration not stated), with -7.435%.
For the compound `O=C(NC1CCCCC1)[C@H]1CNC[C@@H](COc2cccnc2)C1`, the “Percent Effect” value was 11.4%.
Then `COc1ccnc(CN2CCC=C(C(C)NC(C)=O)C2)c1OC` (configuration not stated), with -37.4%; and `COCc1noc(CN2CCCCC2CCc2cccs2)n1` (configuration not stated), with 103.5%.
For the compound `CCOC(C)c1nc(Cn2cccn2)cs1` (configuration not stated), the “Percent Effect” value is reported as -9.016%.
On to `Cn1ccnc1CN1CC[C@@H](NS(C)(=O)=O)[C@@H]1Cc1ccccc1.O=C(O)C(F)(F)F`, for which the “Percent Effect” value is 9.127%.
Then `Cc1cc(CN2CCOC(CN(C)c3cccnn3)C2)no1` (configuration not stated), with -1.412%; and `Cn1cc(CN2CC[C@@H]3[C@@H](CCC(=O)N3CCc3c[nH]cn3)C2)cn1`, with 6.547%; and `Cn1ccc(C(=O)N2C[C@@H]3CCN(c4cccnc4)C[C@@H]3C2)n1.O=C(O)C(F)(F)F`, with -11%.
Consider `CC(C)(C)CNC[C@H]1Cn2ccnc2CO1`, for which the “Percent Effect” value came to -18.46%.
Then `COCC1CC2(CCN(C(=O)c3oc4ccccc4c3C)CC2)CO1` (configuration not stated), with -1.277%; and `Cc1noc(C)c1CN1CCn2c(CN3CCN(C)CC3)cnc2C1.O=C(O)C(F)(F)F.O=C(O)C(F)(F)F.O=C(O)C(F)(F)F`, with -4.762%; and `Cc1occc1C(=O)N1CCCC(c2nncn2C)C1` (configuration not stated), with 118%.
